In PubChem BioAssay:
Activity calls are given as the source filed them.

Legend:
[1] = system: Human papillomavirus type 1a protein E7 (residues 44-93); assay: HPV1a E7 fragment binders on microarrays, primary screen, biochemical, small-molecule microarray, residues 44-93, 635 nm fluorescence (AID 1108); details: small-molecule microarray binding, fluorescence 635 nm; higher = more signal;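 further: E7 fragment applied at 1 µg/mL in TBST for 1 h at 4 C; score combines spot fluorescence with its signal to noise ratio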
[2] = modulators of HCV replicon luciferase signal, primary screen, HCV replication inhibitor project, Huh7 cells, luciferase reporter (AID 1109); details: 48 h, higher = more signal;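 further: huh7 hepatoma cells harbouring a luciferase neomycin HCV replicon reporter; luciferase luminescence as measure of HCV replicon replication; test concentration not given here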
[3] = molecular target: Left-right determination factor 2 (Homo sapiens) (UniProt O00292); assay: LEFTY2 binders on small-molecule microarrays, primary screen, biochemical, small-molecule microarray, 635 nm fluorescence scan (AID 1110); details: LEFTY2 binding, higher = more signal
[4] = molecular target: Calmodulin-1 (Homo sapiens) (UniProt P0DP23); assay: CALM1 binders on microarrays, EGTA buffer, profiling panel, biochemical, small-molecule microarray, Cy5-labelled CALM1 (AID 1111); details: Cy5-CALM1 binding fluorescence, higher = more signal;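 further: labelled calmodulin applied in Tris saline Tween buffer holding calcium plus EGTA and DTT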
[5] = molecular target: Calmodulin-1 (Homo sapiens) (UniProt P0DP23); assay: calcium-bound CALM1 binders on microarrays, profiling panel, artefact control for SMM control-protein annotation, biochemical, small-molecule microarray, Cy5-labelled CALM1, plus calcium (AID 1112); details: Cy5-CALM1 binding fluorescence, higher = more signal;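 further: score merges spot fluorescence with signal to noise from triplicate slides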
[6] = small-molecule microarray binders of probe aWnt5a, primary screen, biochemical, biotinylated probe, 635/667 nm fluorescence (AID 1113); details: higher = more signal;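 further: score merges 667 nm fluorescence intensity with signal-to-noise per printed feature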
[7] = small-molecule microarray binders of probe aShh, primary screen, biochemical, biotinylated probe, 635/667 nm fluorescence (AID 1114); details: higher = more signal;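 further: probe is biotin-labelled aShh protein from a stem cell growth factor screen; measures binding of labelled protein to compounds printed on the slide; score merges feature fluorescence at 667 nm with signal-to-noise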
[8] = small-molecule microarray binders of probe aNog, primary screen, biochemical, biotinylated probe, 635/667 nm fluorescence (AID 1115); details: higher = more signal;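 further: probe is biotinylated aNog protein used at 0.15 µg/mL for 1 h at 4 C; z-score combines 667 nm fluorescence of each spot with its signal to noise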
[9] = molecular target: Torsin-1A-interacting protein 1 (Homo sapiens) (UniProt Q5JTV8); assay: LAP1 binders from COS7 cell lysate, primary screen, small-molecule microarray, 635/667 nm fluorescence (AID 1116); details: COS7-hLAP1 lysate binding, 635 nm fluorescence, higher = more signal
[10] = molecular target: Alpha-bungarotoxin (Bungarus multicinctus) (UniProt P60615); assay: alpha-bungarotoxin binders on microarray, profiling panel, artefact control for SMM control protein annotation, biochemical, small-molecule microarray, Alexa647 label, 635/667 nm fluorescence (AID 1117); details: alpha-BTX-A647 binding fluorescence, higher = more signal
Albumin (Bos taurus) = Albumin (Bos taurus) (UniProt P02769); assay: bovine serum albumin binders on microarray, profiling panel, artefact control for SMM control protein annotation, biochemical, small-molecule microarray, Alexa647 label, 635/667 nm fluorescence (AID 1118); details: BSA-A647 binding, fluorescence 635 nm, higher = more signal;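 further: score merges 667 nm emission intensity and signal-to-noise per printed compound spot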
[11] = small-molecule microarray binders of probe aXIP, primary screen, biochemical, NeuroSMM set, 635/667 nm fluorescence (AID 1119); details: higher = more signal, called active from +8 up or from −8 down;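 further: probe is the protein aXip251-270 applied at 1 µg/mL to compound-printed slides; binding of probe to printed compounds measured as 667 nm fluorescence plus signal to noise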
[12] = small-molecule binders of probe aNOTCH3, primary screen, biochemical, small-molecule microarray, 635/667 nm fluorescence (AID 1120); details: higher = more signal;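 further: probe is a biotin-tagged antibody raised against NOTCH3 rather than NOTCH3 protein; score merges spot fluorescence near 667 nm with spot signal to noise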
[13] = small-molecule binders of probe aNOTCH2, primary screen, biochemical, small-molecule microarray, 635/667 nm fluorescence (AID 1121); details: higher = more signal;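 further: score merges feature fluorescence read at 667 nm with its signal to noise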
[14] = molecular target: Carbonic anhydrase 2 (Homo sapiens) (UniProt P00918); assay: CAII small-molecule binders, profiling panel, biochemical, small-molecule microarray, Alexa647-labelled CAII (AID 1122); details: CAII-A647 binding fluorescence, higher = more signal
[15] = COS7 lysate on small-molecule microarray, probe aHis, 635 nm (AID 1123); details: COS7 cell lysate, fluorescence, higher = more signal;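 further: z-score combines 667nm fluorescence intensity with signal-to-noise per printed compound spot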
[16] = compound binding in COS7 lysate, probe aLAP1, primary screen, cell lysate, small-molecule microarray (AID 1124); details: probe aLAP1, fluorescence, higher = more signal;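 further: lysate comes from COS7 cells expressing LAP1 and is applied at 0.3 µg/mL; score merges spot fluorescence near 667 nm with signal-to-noise over triplicate slides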
Sam68 (KHDRBS1) = assay: Sam68 small-molecule binders, primary screen, biochemical, small-molecule microarray, 635 nm fluorescence (AID 1125); details: small-molecule microarray binding, higher = more signal;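 further: score merges 667 nm channel intensity with signal to noise over triplicate slides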
[17] = system: Chordin-like protein 2 (CHRDL2); assay: CHRDL2 small-molecule binders, primary screen, biochemical, small-molecule microarray, 635 nm fluorescence (AID 1126); details: small-molecule microarray binding, fluorescence 635 nm; higher = more signal;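 further: printed compound slides probed with Chrdl2 protein at 4 µg/mL for 1 h at 4 C; score merges 667 nm emission intensity with signal to noise over three replicate slides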
[18] = molecular target: Concanavalin-A (Canavalia ensiformis) (UniProt P02866); assay: ConA small-molecule binders, primary screen, artefact control for SMM control protein annotation, biochemical, small-molecule microarray, Alexa647 label, 635 nm (AID 1127); details: ConA-A647 binding fluorescence, higher = more signal;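 further: z combines 667 nm emission intensity with signal-to-noise across three replicate slides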
Sequence of Concanavalin-A (Canavalia ensiformis) (P02866 whole entry, looked up): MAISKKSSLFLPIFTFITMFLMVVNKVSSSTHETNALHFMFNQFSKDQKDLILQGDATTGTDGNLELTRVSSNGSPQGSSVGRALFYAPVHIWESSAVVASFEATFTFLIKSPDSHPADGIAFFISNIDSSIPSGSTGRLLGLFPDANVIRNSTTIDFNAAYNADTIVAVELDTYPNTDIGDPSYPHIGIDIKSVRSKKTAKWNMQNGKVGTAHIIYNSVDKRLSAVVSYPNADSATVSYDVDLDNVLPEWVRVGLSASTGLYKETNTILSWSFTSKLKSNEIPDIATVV

Sequence of Alpha-bungarotoxin (Bungarus multicinctus) (P60615 whole entry, looked up): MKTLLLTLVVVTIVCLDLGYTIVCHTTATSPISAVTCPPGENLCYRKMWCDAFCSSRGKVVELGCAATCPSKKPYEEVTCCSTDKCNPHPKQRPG
Sequence of Torsin-1A-interacting protein 1 (Homo sapiens) (Q5JTV8 whole entry, looked up): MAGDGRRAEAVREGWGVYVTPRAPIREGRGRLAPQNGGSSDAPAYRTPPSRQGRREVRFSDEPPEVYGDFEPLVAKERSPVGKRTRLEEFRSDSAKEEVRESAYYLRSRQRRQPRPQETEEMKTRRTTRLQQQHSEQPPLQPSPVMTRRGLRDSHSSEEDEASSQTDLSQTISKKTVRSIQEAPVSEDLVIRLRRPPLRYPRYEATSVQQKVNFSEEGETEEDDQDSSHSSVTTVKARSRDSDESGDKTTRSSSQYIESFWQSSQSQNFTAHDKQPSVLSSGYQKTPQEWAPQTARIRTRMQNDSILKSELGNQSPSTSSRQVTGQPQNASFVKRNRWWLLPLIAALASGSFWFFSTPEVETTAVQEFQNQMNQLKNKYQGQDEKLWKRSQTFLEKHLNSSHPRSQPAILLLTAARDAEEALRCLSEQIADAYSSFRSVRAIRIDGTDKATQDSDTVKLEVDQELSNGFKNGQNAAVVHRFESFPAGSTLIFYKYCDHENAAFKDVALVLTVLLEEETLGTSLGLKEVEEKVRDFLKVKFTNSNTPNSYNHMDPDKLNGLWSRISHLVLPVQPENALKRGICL
Sequence of Albumin (Bos taurus) (P02769 whole entry, looked up): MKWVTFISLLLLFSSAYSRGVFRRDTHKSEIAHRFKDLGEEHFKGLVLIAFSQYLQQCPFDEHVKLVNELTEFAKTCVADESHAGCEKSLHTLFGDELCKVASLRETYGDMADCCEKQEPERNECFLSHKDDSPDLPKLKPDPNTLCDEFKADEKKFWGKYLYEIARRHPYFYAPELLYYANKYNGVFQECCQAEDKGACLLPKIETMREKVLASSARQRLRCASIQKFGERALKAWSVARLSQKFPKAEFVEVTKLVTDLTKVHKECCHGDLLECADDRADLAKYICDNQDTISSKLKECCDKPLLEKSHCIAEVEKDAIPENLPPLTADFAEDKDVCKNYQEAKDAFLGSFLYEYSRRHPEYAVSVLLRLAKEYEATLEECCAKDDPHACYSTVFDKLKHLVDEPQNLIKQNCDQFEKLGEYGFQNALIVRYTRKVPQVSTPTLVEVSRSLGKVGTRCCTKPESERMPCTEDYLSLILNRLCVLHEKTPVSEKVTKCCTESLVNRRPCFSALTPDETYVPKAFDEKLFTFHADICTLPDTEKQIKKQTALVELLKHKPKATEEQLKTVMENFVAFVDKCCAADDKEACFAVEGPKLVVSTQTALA
Sequence of Left-right determination factor 2 (Homo sapiens) (O00292 whole entry, looked up): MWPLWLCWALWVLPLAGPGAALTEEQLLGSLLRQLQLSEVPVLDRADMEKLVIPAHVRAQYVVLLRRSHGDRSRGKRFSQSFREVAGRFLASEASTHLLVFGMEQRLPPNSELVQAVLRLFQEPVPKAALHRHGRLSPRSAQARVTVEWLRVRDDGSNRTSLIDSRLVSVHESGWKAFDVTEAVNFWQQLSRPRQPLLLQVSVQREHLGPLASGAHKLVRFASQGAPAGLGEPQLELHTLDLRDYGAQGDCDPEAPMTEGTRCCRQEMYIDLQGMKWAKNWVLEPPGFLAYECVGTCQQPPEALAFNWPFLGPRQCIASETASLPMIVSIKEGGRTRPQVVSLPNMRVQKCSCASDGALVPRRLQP

Structure (SMILES) | composite z-score [1] | z-score [2] | composite z-score [3] | composite z-score [4] | composite z-score [5] | composite z-score [6] | composite z-score [7] | composite z-score [8] | composite z-score [9] | composite z-score [10] | composite z-score (Albumin (Bos taurus)) | composite Z-score [11] | composite z-score [12] | composite z-score [13] | composite z-score [14] | composite z-score [15] | composite z-score [16] | composite z-score (Sam68 (KHDRBS1)) | composite z-score [17] | composite z-score [18]
Cc1ccc(S[C@]2(C(=O)NCC(F)(F)F)CC(=O)N(C3Cc4ccccc4C3)[C@@H]2c2ccc(CO)cc2I)cc1 | -0.263 | -1.55 | -1.56 | -0.0026 | 0.994 | -0.184 | -0.197 | 2.14 | 0.265 | 0.918 | 0.0944 | 0.325 (inactive) | -0.207 | -0.156 | 0.629 | 0.403 | -0.245 | -0.292 | -1.18 | -1.71
CCOC1=C2C(c3ccc(C)cc3)N(S(=O)(=O)c3ccc(C)cc3)CC2n2c(=O)n(-c3ccccc3)c(=O)n2C1 (stereo not given) | 1.32 | -1.1 | 0.584 | 0.683 | -0.332 | 0.0244 | -0.0866 | 0.664 | 0.582 | 1.42 | 0.495 | 0.193 (inactive) | 0.125 | -0.0276 | 0.639 | 2.65 | 0.91 | 1.35 | 0.339 | 1.14
O=C1C2C=CC(C(O)c3ccccn3)N(Nc3ccccc3F)C2C(=O)N1c1ccccc1 (stereo not given) | 0.642 | 0.426 | 0.0355 | -0.116 | -0.332 | -0.0685 | 0.0278 | -0.216 | 0.0065 | 0.231 | 0.127 | -0.21 (inactive) | -0.0918 | -0.111 | 0.766 | 0.596 | 0.753 | 0.0702 | 0.194 | 0.634
[N-]=[N+]=Nc1ccccc1C[C@]1(C(=O)N2CCCCC2)N=C(c2ccc(OCCCO)cc2)O[C@H]1c1ccccc1N=[N+]=[N-] | 0.903 | -2.5 | -0.0089 | 1.46 | 0.605 | 0.2 | 0.294 | 1.87 | 1.21 | 0.703 | 0.94 | 0.121 (inactive) | 0.311 | 0.252 | 0.623 | 2.91 | 1.17 | 1.29 | -0.292 | 0.979
COCCCNC(=O)[C@@]1(Cc2ccccc2I)c2ccccc2C(=O)N(Cc2ccccc2)[C@H]1c1ccc(CO)cc1 | 0.609 | -1.38 | -2.53 | -0.387 | 0.239 | -0.232 | -0.0146 | 0.0327 | 0.258 | -1.4 | -1.09 | -0.0662 (inactive) | -0.265 | -0.162 | 0.574 | 0.817 | -0.665 | 0.337 | -1.47 | -1.3
O=C1O[C@H](c2ccccc2)[C@H](c2ccccc2)N2[C@H]1[C@@H](C(=O)N1CCCCCCC1)[C@]1(C(=O)Nc3ccc(C#CC4=CCCCC4)cc31)[C@H]2c1ccc(O)cc1 | 1.54 | -2.29 | 1.78 | 3.22 | 2.02 | 1.68 | 3.35 | 3.53 | 5.98 | 5.18 | 0.599 | 10.9 (active) | 2.37 | 1.22 | 1.1 | 5.31 | 1.2 | 1.35 | 1.71 | 1.14
Cc1ccccc1/C=C/C=O | -1.54 | 0.19 | -0.615 | -0.559 | -0.161 | -0.172 | -0.154 | -0.41 | -0.23 | -0.465 | -0.699 | -0.0934 (inactive) | -0.19 | -0.171 | -0.293 | -0.256 | -0.298 | -1.35 | -0.56 | -0.485
CC(=O)N1Cc2ccccc2C[C@@]2(N=C(c3ccc(OCCCO)cc3)O[C@H]2c2ccccc2)C1=O | 0.671 | -2.83 | 0.587 | 1.26 | 0.465 | -0.0051 | 0.0895 | 0.909 | 2.05 | 2.37 | -0.0471 | 0.0748 (inactive) | 0.22 | 0.139 | 0.709 | 3.18 | 1.24 | 1.3 | 0.611 | 1.17
C=C[C@H](C)[C@H](OC(=O)Nc1ccc(OC)cc1)c1ccc(O)c2ccccc12 | -0.942 | -3.3 | -0.654 | -1.38 | -0.881 | -0.129 | -0.0709 | -0.0691 | 0.041 | -0.596 | 0.171 | 0.741 (inactive) | -0.185 | -0.193 | 0.696 | 0.702 | 0.513 | -0.07 | 0.396 | -0.503
COc1ccc(C(=O)Nc2cccc(CN3C(=O)[C@@]4(O[C@@H](CCn5cc([C@H](O)c6ccccc6)nn5)[C@H]([Si](C)(C)c5ccc(OC)cc5)[C@H]4C)c4ccccc43)c2)cc1 | -0.32 | -5.06 | 0.534 | -0.0819 | -0.346 | 0.0279 | -0.262 | -0.205 | 0.485 | 0.935 | -0.455 | 0.257 (inactive) | 0.123 | -0.053 | 0.113 | 1.16 | 0.0494 | 0.459 | 0.078 | 0.791
Cc1ccc(N2C(=O)c3ccccc3[C@@H](C(=O)NC(C)C)[C@@H]2c2ccc(CO)cc2)nc1 | -0.191 | -0.301 | 0.0413 | -0.973 | -0.754 | 0.0101 | -0.291 | -0.493 | 2.09 | -0.719 | -0.106 | -0.0969 (inactive) | -0.272 | -0.152 | 0.743 | 0.971 | 0.618 | -0.721 | -0.0432 | -0.0441
C=CC[C@]1(C(=O)NCCN2CCOCC2)N=C(c2ccc(OCCCO)cc2)O[C@H]1c1ccccc1N=[N+]=[N-] | 1.01 | -0.44 | 0.26 | 1.34 | -0.0083 | 0.048 | -0.155 | 1.39 | 1.36 | 1.3 | 0.927 | 0.581 (inactive) | 0.0303 | -0.0359 | 0.691 | 1.55 | 0.811 | 1.24 | 0.663 | 0.563
